# Test results reported in PubChem BioAssay (NCATS).
# Where “and” joins values, the source holds several entries; their conditions need not be identical. Equal entries are not always repeated. Records with an inconclusive call do not appear. Calls of active or inactive are those of the source. Unless noted, calls come from the whole dose curve; as a rule, active = well fitted curve in the direction sought with a large enough effect; inconclusive = small, poorly fitted or top-dose-only effect, or another doubt; inactive = no such curve, though single readings can be large; an effect the other way counts as inactive or inconclusive.
# Tests used:
# [1] = NCATS anti-infectives library activity on HEK293 viability as a counter-qHTS vs the C. elegans viability qHTS (AID 1745854);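 note: HEK293 cells exposed to compounds for 24 hr before the viability read; % is set by controls: 0 for no effect and ±100 for the full control effect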
# Procedure, shortened: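 HEK293 cells (1,500/well) exposed 24 hr at 37C to 1:5 titrations, up to 41.7 uM final; counter-screen to a C. elegans viability qHTS. Viability by CellTiter-Glo luminescence after 10 min at room temperature; digitonin as control.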
# [2] = target: Catechol O-methyltransferase (Homo sapiens) (UniProt P21964); test: Confirmatory Screen for Target Class Profiling of Small Molecule Inhibitors of Methyltransferases (AID 1745852; calls by dose curve; note: potency is the fitted concentration of half-maximal effect; for activity change, negative = inhibition: % is set by controls: 0 for no effect and ±100 for the full control effect); details: MTase-Glo luminescence, SAH detection, recombinant enzyme; measured here: COMT max response; stronger effect = lower value
# Catechol O-methyltransferase (Homo sapiens), sequence (P21964 whole entry, looked up): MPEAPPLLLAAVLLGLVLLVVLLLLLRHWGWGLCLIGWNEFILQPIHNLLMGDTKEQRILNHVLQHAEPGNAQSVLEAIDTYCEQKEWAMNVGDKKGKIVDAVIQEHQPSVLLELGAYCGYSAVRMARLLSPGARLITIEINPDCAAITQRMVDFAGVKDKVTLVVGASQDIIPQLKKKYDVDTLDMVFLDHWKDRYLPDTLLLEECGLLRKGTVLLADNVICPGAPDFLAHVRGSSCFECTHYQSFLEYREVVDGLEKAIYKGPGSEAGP
# [3] = target: Guanidinoacetate N-methyltransferase (Homo sapiens) (UniProt Q14353); test: as above; details: MTase-Glo luminescence, SAH detection, recombinant enzyme; activity change, negative = inhibition: at 57.3 µM (top of the series)
# [4] = target: Nicotinamide N-methyltransferase (Homo sapiens) (UniProt P40261); test: as above; details: MTase-Glo luminescence, SAH detection, recombinant enzyme; measured here: NNMT max response; stronger effect = lower value
# Nicotinamide N-methyltransferase (Homo sapiens), sequence (P40261 whole entry, looked up): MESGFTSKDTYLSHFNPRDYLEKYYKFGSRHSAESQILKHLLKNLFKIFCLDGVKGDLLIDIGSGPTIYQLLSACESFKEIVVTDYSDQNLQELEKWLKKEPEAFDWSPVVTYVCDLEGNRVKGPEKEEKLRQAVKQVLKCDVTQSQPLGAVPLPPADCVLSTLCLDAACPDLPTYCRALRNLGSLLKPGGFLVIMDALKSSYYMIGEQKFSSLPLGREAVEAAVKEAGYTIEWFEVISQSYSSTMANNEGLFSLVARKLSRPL
# [5] = target: Phenylethanolamine N-methyltransferase (Homo sapiens) (UniProt P11086); test: as above; details: MTase-Glo luminescence, SAH detection, recombinant enzyme; measured here: PNMT max response; stronger effect = lower value
# Phenylethanolamine N-methyltransferase (Homo sapiens), sequence (P11086 whole entry, looked up): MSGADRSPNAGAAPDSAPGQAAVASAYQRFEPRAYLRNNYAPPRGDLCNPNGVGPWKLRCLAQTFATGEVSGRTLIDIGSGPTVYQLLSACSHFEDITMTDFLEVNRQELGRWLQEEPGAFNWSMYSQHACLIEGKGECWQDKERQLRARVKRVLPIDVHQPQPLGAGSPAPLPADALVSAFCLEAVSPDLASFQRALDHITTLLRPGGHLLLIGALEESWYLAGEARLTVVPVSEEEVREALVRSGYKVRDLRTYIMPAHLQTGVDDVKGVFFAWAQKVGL
# [6] = target: Rap guanine nucleotide exchange factor 3 (Homo sapiens) (UniProt O95398); test: Confirmatory qHTS for agonist of cAMP-regulated guanine nucleotide exchange factor 3 (EPAC1) (AID 1645881);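 note: EPAC1 catalysed release of BODIPY-GDP from Rap1B seen as fluorescence loss; 100% = effect of cAMP agonist control; nearly all actives have a fitted effect of over 75% in size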
# Rap guanine nucleotide exchange factor 3 (Homo sapiens), sequence (O95398 whole entry, looked up): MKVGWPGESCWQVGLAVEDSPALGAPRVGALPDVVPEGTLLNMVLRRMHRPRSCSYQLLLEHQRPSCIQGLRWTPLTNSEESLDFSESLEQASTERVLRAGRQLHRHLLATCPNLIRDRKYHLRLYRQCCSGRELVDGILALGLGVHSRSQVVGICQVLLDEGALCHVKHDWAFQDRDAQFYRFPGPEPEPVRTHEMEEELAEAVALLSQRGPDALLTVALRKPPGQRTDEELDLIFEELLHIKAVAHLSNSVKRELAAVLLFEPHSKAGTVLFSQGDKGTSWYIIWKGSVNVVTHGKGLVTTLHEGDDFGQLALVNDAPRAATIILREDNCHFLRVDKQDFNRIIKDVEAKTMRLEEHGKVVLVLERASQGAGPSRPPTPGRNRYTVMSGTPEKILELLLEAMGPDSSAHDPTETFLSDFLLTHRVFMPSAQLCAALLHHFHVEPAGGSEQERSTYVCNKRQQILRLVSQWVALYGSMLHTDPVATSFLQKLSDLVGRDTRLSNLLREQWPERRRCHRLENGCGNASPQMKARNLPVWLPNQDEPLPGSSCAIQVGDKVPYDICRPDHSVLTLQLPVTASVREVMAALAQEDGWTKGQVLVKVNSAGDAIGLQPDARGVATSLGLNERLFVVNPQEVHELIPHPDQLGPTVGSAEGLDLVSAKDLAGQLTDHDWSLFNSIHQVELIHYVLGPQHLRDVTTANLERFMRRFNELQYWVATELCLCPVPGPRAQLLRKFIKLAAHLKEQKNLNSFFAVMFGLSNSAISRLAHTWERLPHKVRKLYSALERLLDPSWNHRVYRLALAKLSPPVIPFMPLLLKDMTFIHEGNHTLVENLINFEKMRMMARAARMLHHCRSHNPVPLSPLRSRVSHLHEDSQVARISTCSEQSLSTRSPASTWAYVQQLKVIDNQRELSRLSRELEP
# [7] = target: Rap guanine nucleotide exchange factor 4 (Homo sapiens) (UniProt Q8WZA2); test: Confirmatory qHTS for agonist of cAMP-regulated guanine nucleotide exchange factor 4 (EPAC2) (AID 1645884);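 note: nucleotide exchange releases bodipy-GDP from Rap1 and this lowers its fluorescence; % is set by controls: 0 for no effect and ±100 for the full control effect; nearly all actives have a fitted effect of over 65% in size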
# Rap guanine nucleotide exchange factor 4 (Homo sapiens), sequence (Q8WZA2 whole entry, looked up): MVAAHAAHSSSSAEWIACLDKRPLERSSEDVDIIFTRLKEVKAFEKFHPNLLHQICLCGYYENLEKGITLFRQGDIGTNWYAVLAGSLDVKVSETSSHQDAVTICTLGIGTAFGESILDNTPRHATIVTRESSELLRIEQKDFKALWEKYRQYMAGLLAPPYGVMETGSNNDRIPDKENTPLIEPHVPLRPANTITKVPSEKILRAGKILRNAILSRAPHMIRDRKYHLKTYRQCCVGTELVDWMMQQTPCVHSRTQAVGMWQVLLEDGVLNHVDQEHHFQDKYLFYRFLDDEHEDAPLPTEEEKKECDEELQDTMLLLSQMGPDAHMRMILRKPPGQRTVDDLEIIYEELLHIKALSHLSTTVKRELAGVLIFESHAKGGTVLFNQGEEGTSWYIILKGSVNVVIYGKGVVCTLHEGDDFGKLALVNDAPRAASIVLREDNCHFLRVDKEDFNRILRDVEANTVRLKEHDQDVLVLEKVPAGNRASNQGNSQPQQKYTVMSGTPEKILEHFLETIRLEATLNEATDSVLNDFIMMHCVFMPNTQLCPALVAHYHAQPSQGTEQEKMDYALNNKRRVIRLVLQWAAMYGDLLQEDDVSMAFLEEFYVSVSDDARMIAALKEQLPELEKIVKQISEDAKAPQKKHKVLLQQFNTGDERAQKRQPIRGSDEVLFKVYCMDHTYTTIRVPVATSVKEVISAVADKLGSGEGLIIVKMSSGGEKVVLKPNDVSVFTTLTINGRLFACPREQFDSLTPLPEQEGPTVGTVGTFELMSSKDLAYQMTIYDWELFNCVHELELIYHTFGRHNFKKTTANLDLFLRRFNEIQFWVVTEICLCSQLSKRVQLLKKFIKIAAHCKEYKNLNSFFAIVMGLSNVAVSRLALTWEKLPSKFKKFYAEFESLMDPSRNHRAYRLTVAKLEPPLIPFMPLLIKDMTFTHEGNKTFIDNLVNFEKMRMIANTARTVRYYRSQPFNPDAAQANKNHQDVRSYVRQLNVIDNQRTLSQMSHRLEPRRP
# [8] = target: Rap guanine nucleotide exchange factor 4 (Homo sapiens) (UniProt Q8WZA2); test: Confirmatory qHTS for antagonist of cAMP-regulated guanine nucleotide exchange factor 4 (EPAC2) (AID 1645885); note: nearly all actives have a fitted effect of over 25% in size; note: potency is the fitted concentration of half-maximal effect; for activity change, negative = inhibition: % is set by controls: 0 for no effect and ±100 for the full control effect
# [9] = target: Rap guanine nucleotide exchange factor 3 (Homo sapiens) (UniProt O95398); test: Counterscreen qHTS for antagonist of cAMP-regulated guanine nucleotide exchange factor 3 (EPAC1) (AID 1645888);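 note: fluorescence loss as bound BODIPY-GDP is released from Rap1B; % of control where 0% means no effect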
# Text: Assay Provider (PI): Xiaodong Cheng Ph.D. The University of Texas Medical Branch, […], TX MLPCN Grant: NS066510 In multi-cellular eukaryotic organisms, the effects of cAMP are transduced by two ubiquitously-expressed intracellular cAMP receptors, the classic protein kinase A/cAMP-dependent protein kinase (PKA/cAPK) and the more recently discovered exchange protein directly activated by cAMP/cAMP-regulated guanine nucleotide exchange factor (EPAC/cAMP-GEF). Both PKA and EPAC are ubiquitously expressed in all tissues, and an increase in intracellular cAMP levels will lead to the activation of both PKA and EPAC. […] This qHTS will be used to screen the Molecular Libraries Small Molecule Repository (MLSMR) as a concentration-titration series using the NCGC unique quantitative screening (qHTS) platform to find activators for EPAC1. […] Activators are identified by monitoring the change in fluorescence signal as the exchanged free BODIPY-GDP has a reduced fluorescence compared to Rap1-bound BODIPY-GDP. […]
# EPAC1 Counterscreen PROTOCOL TABLE SEQUENCE No. (e.g., 1, 2, 3, etc.); […] […] Fluorescence. (Read 1), Ex/Em = 480 nm / 540 nm. […] Fluorescence. (Read 2), Ex/Em = 480 nm/ 540 nm. […] Fluorescence. (Read 3), Ex/Em = 480 nm / 540 nm. […] Fluorescence. (Read 4), Ex/Em = 480 nm / 540 nm. […]
# [10] = target: Rap guanine nucleotide exchange factor 3 (Homo sapiens) (UniProt O95398); test: Counterscreen qHTS for agonist of cAMP-regulated guanine nucleotide exchange factor 3 (EPAC1) (AID 1645889); note: % of control where 0% means no effect; nearly all actives have a fitted effect of over 40% in size
# Procedure, shortened: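 Rap1B-BODIPY-GDP 250 nM + GDP 50 uM; cpds 7-pt, final 9.74 nM–152 uM (activator mode) or from 7.32 nM upwards (inhibitor mode); RT; FI 480/540 nm at 5 and 30 min, then ± cAMP, reread.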
structure (smiles),measurement,setting,value
Cc1ccc(S(=O)(=O)OCC(=O)Nc2ccc(C(=O)O)c(O)c2)cc1,outcome,[1],inactive
NS(=O)(=O)c1ccc(Nc2nc(OCC3CCCCC3)c3[nH]cnc3n2)cc1,activity,[2],-14.9%
same,"activity change, negative = inhibition",[3],-2.65%
same,activity,[4],-73.9%
same,activity,[5],-14.7%
CCN1C[C@H](C)n2c(c(O)c3c(=O)n(Cc4ccc(F)c(Cl)c4)nc(C(=O)NC)c32)C1=O,outcome,[1],inactive
NC(=O)c1nnn(Cc2cc(Cl)c(C(=O)c3ccc(Cl)cc3)c(Cl)c2)c1N,Potency,[6],inactive
same,activation,[7],"5.43% [at 17.1 µM, percent relative to cAMP agonist control] (inactive)"
same,"activity change, negative = inhibition",[8],-14.9% [at 12.7 µM] (inactive)
same,outcome,[9],inactive
same,outcome,[10],inactive
N[C@@H](CC(=O)N1CCn2c(nnc2C(F)(F)F)C1)Cc1cc(F)c(F)cc1F,outcome,[1],inactive
Nc1[nH]nc2nnc(-c3c(-c4ccccc4)nn4ccccc34)cc12,activity,[2],-90.6%
same,Potency,[3],19.2 µM (active)
same,activity,[4],-76.8%
same,activity,[5],-92.5%
CN(C)CCCNC(=O)c1ccc(-c2cc(O)c3ncccc3c2)cc1,activity,[2],-84% and -99.6%
same,"activity change, negative = inhibition",[3],2.82% and 3.64%
same,activity,[4],-0.93% and -8.84%
same,activity,[5],-2.71% and -2.66%
c1ccc(-c2oc3ncnc(NC[C@@H]4CCCO4)c3c2-c2ccccc2)cc1,activity,[2],-58.1%
same,Potency,[3],24.1 µM (active)
same,activity,[4],-46.6%
same,activity,[5],-56.7%
COc1cc2c(cc1Cc1cccc(Cl)c1F)c(=O)c(C(=O)O)cn2[C@H](CO)C(C)C,outcome,[1],inactive
CNC(=O)c1ccc2c(C(=Nc3cccc(CN(C)C)c3)c3ccccc3)c(O)[nH]c2c1,activity,[2],-17.1%
same,"activity change, negative = inhibition",[3],-9.55%
same,activity,[4],-21.7%
same,activity,[5],-16.3%
CC(C)CN(C[C@@H](O)[C@H](Cc1ccccc1)NC(=O)O[C@H]1CO[C@H]2OCC[C@H]21)S(=O)(=O)c1ccc(N)cc1,outcome,[1],inactive
C[C@@]1(c2cc(-c3cncnc3)c(F)cc2F)CCSC(N)=N1,outcome,[1],inactive
CC(C)[C@H](O)C(=O)N[C@@H](C)C(=O)N[C@@H]1C(=O)N(C)CCc2ccccc21,outcome,[1],inactive
Cc1cc2nc3c(=O)[nH]c(=O)nc-3n(CC(O)C(O)C(O)CO)c2cc1C (stereo not drawn),Potency,[8],inactive
Clc1ccc(C2(c3ccc(-c4cn[nH]c4)cc3)CCNCC2)cc1,activity,[2],0.191%
same,"activity change, negative = inhibition",[3],0%
same,activity,[4],-22.3%
same,activity,[5],-4.19%
Fc1ccc(CNc2ncnc3ccc(F)cc23)cc1,outcome,[1],inactive
CCOC(=O)c1c(CSc2ccccc2)n(C)c2cc(Br)c(O)c(CN(C)C)c12,outcome,[1],inactive
O=c1cc(-c2ccc(O)c(O)c2)oc2cc(O)cc(O)c12,Potency,[6],inactive
same,Potency,[7],inactive
same,Potency,[8],inactive
same,outcome,[9],inactive
same,outcome,[10],inactive
CNC(=O)[C@H](Cc1ccccc1)NC(=O)[C@H](CC(C)C)[C@H](CSc1cccs1)C(=O)NO,outcome,[1],inactive
CN1CCc2c(n(Cc3ccc(C(=O)NO)cc3)c3ccccc23)C1,activity,[2],0%
same,"activity change, negative = inhibition",[3],0.311%
same,activity,[4],-0.568%
same,activity,[5],4.88%
c1cc(OCCN2CCCCC2)cc(-c2n[nH]c3ccc(-c4ncn[nH]4)cc23)c1,activity,[2],-3.59%
same,"activity change, negative = inhibition",[3],2.7%
same,activity,[4],-12.9%
same,activity,[5],-6.71%
Cc1ccccc1-n1c(Cn2nc(-c3cccc(O)c3)c3c(N)ncnc32)nc2cccc(C)c2c1=O,activity,[2],-10.8%
same,"activity change, negative = inhibition",[3],0%
same,activity,[4],-28.8%
same,activity,[5],1.94%
Cc1cn([C@@H]2C[C@@H](O)[C@H](CO)O2)c(=O)[nH]c1=O,outcome,[1],inactive
Nc1ncnc2c1ncn2[C@@H]1O[C@H](CO)[C@@H](O)[C@@H]1O,outcome,[1],inactive
CNC(=O)c1c(-c2ccc(F)cc2)oc2cc(N(CCO)S(C)(=O)=O)c(C3CC3)cc12,outcome,[1],inactive
CN(C)CCN(Cc1ccc(Cl)cc1)c1ccccn1,outcome,[1],inactive
CC(C)(F)C[C@H](N[C@@H](c1ccc(-c2ccc(S(C)(=O)=O)cc2)cc1)C(F)(F)F)C(=O)NC1(C#N)CC1,outcome,[1],inactive
CCN1CCC(n2cc(CNc3cc(Cl)c4ncc(C#N)c(Nc5ccc(F)c(Cl)c5)c4c3)nn2)CC1,activity,[2],-89.7%
same,Potency,[3],10.8 µM (active)
same,activity,[4],-81.6%
same,activity,[5],-91.4%
Nc1ncnc2c1c(-c1cccc(OCc3ccccc3)c1)cn2C1CC(CN2CCC2)C1 (stereo not drawn),activity,[2],-26%
same,Potency,[3],30.4 µM (active)
same,activity,[4],-29.1%
same,activity,[5],-91.7%
CC1(COc2ccc3c(c2)ncn3-c2ccc3cccc(N4CCC(N)CC4)c3n2)COC1,activity,[2],-30.2%
same,Potency,[3],42.9 µM (active)
same,activity,[4],-29.9%
same,activity,[5],-30.6%
CNC1CCC(N(Cc2cccc(-c3ccncc3)c2)C(=O)c2sc3ccccc3c2Cl)CC1 (stereo not drawn),activity,[2],-14.8%
same,"activity change, negative = inhibition",[3],-1.13%
same,activity,[4],-65.2%
same,activity,[5],-20.3%
COc1ccc(-c2nc3ccc(C4=NNC(=O)CC4C)cc3[nH]2)cc1 (stereo not drawn),outcome,[1],inactive
CC(C)CNc1ccnc(NCc2csc(-c3ccccc3)n2)n1,activity,[2],-9.21%
same,"activity change, negative = inhibition",[3],-8.39%
same,activity,[4],-34.7%
same,activity,[5],-20.3%
Cc1ccc2c(c1)c1c(n2CCc2ccc(C)nc2)CCN(C)C1,activity,[2],-6.68%
same,"activity change, negative = inhibition",[3],-3.88%
same,activity,[4],-13.3%
same,activity,[5],-2.48%
COc1ccc2ccc(=O)oc2c1CC=C(C)C,outcome,[1],inactive
Cc1ccc2c(=O)c3cccc(CC(=O)O)c3oc2c1C,outcome,[1],inactive
O=C(O)c1nc(=O)[nH]c(=O)[nH]1,outcome,[1],inactive
C[C@@H](O[C@H]1OCCN(Cc2n[nH]c(=O)[nH]2)[C@@H]1c1ccc(F)cc1)c1cc(C(F)(F)F)cc(C(F)(F)F)c1,Potency,[6],inactive
same,Potency,[7],inactive
same,Potency,[8],22.1 µM (active)
